UBC9 SUMO inh: inhibitors of in vitro SUMOylation cascade, primary screen, biochemical, HTRF, uHTS. 290,000 compounds, 0.36% hits. inhibition, % at 35 µM. HTRF SUMOylation assay, SAE1/SAE2 + UBC9. SUMO-conjugating enzyme UBC9 (Homo sapiens), P63279. AID 2006, 2009; in the data active means inhibition above about 50%, passing the limit was not always enough
Target sequence (P63279 whole entry, looked up): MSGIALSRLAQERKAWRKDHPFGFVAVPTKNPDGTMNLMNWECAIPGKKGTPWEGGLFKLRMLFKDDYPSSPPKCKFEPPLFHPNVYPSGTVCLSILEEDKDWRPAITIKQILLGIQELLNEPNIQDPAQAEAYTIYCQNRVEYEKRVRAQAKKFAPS
UBC13 inh: UBC13 polyubiquitin chain formation inhibitors, primary screen, biochemical, TR-FRET, uHTS. Ubiquitin-conjugating enzyme E2 N (Homo sapiens), P61088. inhibition, % at 20 µM. AID 485273, 2010. 330,000 compounds, 0.47% hits; in the data active means inhibition above about 45%, passing the limit was not always enough
Target sequence (P61088 whole entry, looked up): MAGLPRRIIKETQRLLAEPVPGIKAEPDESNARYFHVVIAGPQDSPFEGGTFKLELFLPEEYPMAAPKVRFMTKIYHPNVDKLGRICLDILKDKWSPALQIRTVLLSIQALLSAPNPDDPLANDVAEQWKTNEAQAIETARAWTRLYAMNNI
GRIN3A LBD mod: binders of NR3A ligand-binding domain, primary screen, biophysical, differential scanning fluorimetry, uHTS | Glutamate receptor ionotropic, NMDA 3A (GRIN3A) ligand-binding domain | NR3A LBD differential scanning fluorimetry, Tm shift; 0% = protein alone, 100% = glycine-bound protein | Tm shift relative to glycine control, % at 25 µM | 340,000 compounds, 2.5% hits;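 active means melting temperature shift of at least 10% of the positive control shift, at one fixed dose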
sPLA2-III inh: human group III sPLA2 inhibitors, primary screen, biochemical, QFRET, BODIPY PC-A2 liposome substrate; Group 3 secretory phospholipase A2 (Homo sapiens), Q9NZ20; QFRET BODIPY PC-A2 liposome hydrolysis, fluorescence; inhibition, % at 12.2 µM; 370,000 compounds, 0.56% hits; AID 743126, 2013;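 active means inhibition above mean plus 3 SD of compounds lying within the high and low control bounds, cut at about 19% in these data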
A number is an active result; n = inactive; x = not tested or not shown. In the library only some 3.3% were active in any assay of this set; here they are far more common.

SMILES	UBC9 SUMO inh	UBC13 inh	GRIN3A LBD mod	sPLA2-III inh
CCNC(=S)Nc1cccc(S(=O)(=O)Nc2ccccc2OC)c1	n	n	n	n
CCC(C)Nc1nc(-c2ccc3c(c2)NC(=O)CO3)cs1 (configuration not stated)	n	n	n	n
O=c1[nH]c(S)c(/C=C2\C=Nc3ccccc32)s1	n	n	34	n
CCOc1ccc(N/C=C/C(=O)c2ccc(OC)cc2)c([N+](=O)[O-])c1	n	n	20	n
COc1ccc(CCN(C)Cc2nc(-c3cnccn3)no2)cc1OC	n	n	n	n
Cc1ccc(N=Nc2ccc(O)cc2)c(Br)c1	n	n	13	n
COc1ccc2cc(CCNC(=O)c3cc4ccccc4o3)c(=O)[nH]c2c1	n	n	21	n
COc1ccc(C(=O)Nc2ccc(NC(=O)c3cnccn3)cn2)cc1	n	n	14.1	n
O=C1NC2(CCCCC2)C(=O)N1CCS(=O)(=O)Oc1ccccc1	n	n	12	n
O=C(/C=C\c1cn(-c2ccccc2)nc1-c1ccccc1)Nc1nccs1	n	n	28	n
COc1cc(C(F)(F)F)c(C(=O)N(C)Cc2cccc(Cl)c2)cn1	n	n	13.9	n
O=C(CN1CCN(S(=O)(=O)c2ccc(Br)s2)CC1)N1CCc2ccccc21	x	x	x	n
Cc1ccc(/C=N/NC(=O)c2ccc(NC(=O)c3ccc(Cl)cc3)cc2)o1	n	n	n	n
O=C(Cc1ccccc1)N/N=C/c1ccc(OC(=O)/C=C\c2ccco2)cc1	n	n	n	n
O=C(OCC#CCSc1nnc(-c2cccc3ccccc23)o1)c1cccc(F)c1	x	x	x	n
COc1ccc(C(=O)NC(=S)Nc2ccc(NC(=O)c3ccco3)cc2)cc1[N+](=O)[O-]	n	n	30	n
COC(=O)C1=C(C)N(Cc2ccccc2)C(=NCc2ccccc2)N[C@H]1c1ccccc1	x	n	n	n
OC(CN1CCN(c2ccccn2)CC1)Cn1c2ccc(Cl)cc2c2cc(Cl)ccc21 (configuration not stated)	n	n	19.2	n
COc1ccc(C2CC(c3ccccc3)=NN2c2ccc(Cl)c(C(=O)O)c2)cc1 (configuration not stated)	n	n	12.8	n
COc1ccccc1NC(=S)Nc1cccc2cnccc12	51	n	n	n
CNCCNC[C@H](Cc1cccc2ccccc12)NCCc1ccccc1	x	n	n	n
COc1ccc(NC(=O)c2ccc(C)cc2)cc1	n	n	42.0	n
CNC(=S)SCCOc1ccccc1C	n	n	15	n
COCCCN1C(=O)c2[nH]nc(-c3cc(C)cc(C)c3O)c2C1c1ccc(O)c(OC)c1 (configuration not stated)	n	n	n	n
CC(C)(C)c1ccc(-c2nnc(SCC(=O)Nc3ccc4c(c3)OCCO4)n2-c2ccc(Cl)cc2)cc1	x	x	x	n
SMILES	UBC9 SUMO inh	UBC13 inh	GRIN3A LBD mod	sPLA2-III inh
CCc1ccc(OCC(=O)Nc2ccc(N3CCN(C(=O)c4ccccc4)CC3)cc2)cc1	n	n	n	n
C=CCN1C(=O)[C@@H](CC(=O)N2CCN(C(=O)OCC)CC2)[C@]2(C(=O)OC)CCCCC=C12	x	x	x	n
C[C@H]1[C@H](NC(=O)c2ccc(C(F)(F)F)cc2)CC[C@@]23CCCN2C(=O)CCC[C@@H]13	x	x	x	n
COc1ccc(OCc2nc3ccc(S(=O)(=O)Nc4ccccc4Cl)cc3[nH]2)cc1	n	n	n	n
Cc1onc(-c2c(F)cccc2Cl)c1C(=O)OCC(=O)c1c[nH]c2ccccc12	n	n	13	n
COc1cc([N+](=O)[O-])c(OC)cc1Nc1ccccc1C(=O)O	x	x	x	n
COc1ccc(-c2oc3ccccc3c2C(=O)OCc2ccccc2OC)cc1	n	n	17	n
Cc1ccc(S(=O)(=O)NCCc2c[nH]c3ccccc23)cc1	n	n	23	n
COc1ccccc1NC(=S)NCCc1ccc(Cl)cc1	n	n	n	n
COc1cccc(NC(=O)Nc2ccc(C)c(Cl)c2)c1	n	n	34	n
O=C(O)c1ccc2[nH]c3c(c2c1)CSCC3	n	n	n	x
Cc1ccc2nc3c(cc(C(=O)NCc4ccco4)c(=N)n3Cc3ccco3)c(=O)n2c1	73.6	n	n	n
CCOC(=O)c1cnc2c(ccc3ccccc32)c1Cl	n	n	n	n
COc1cccc2c(SCC(=O)N/N=C/c3ccc(O)cc3O)cc(C)nc12	x	n	26	n
Cc1ccc(S(=O)(=O)N2CCOC23CCN(S(=O)(=O)c2cccs2)CC3)cc1	x	n	12	n
